Compounds without any hit were thinned out: in the full panel of roughly 79,000, 15% have a hit. Values without a mark were called inactive. No stated cut-off is given here; in the data, active means growth inhibition above about 70%; inactive means the rest.
Assay: NCI Yeast Anticancer Drug Screen. Data for the rad50 strain (AID 155);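 further: 0% = growth of vehicle-only cultures of the same strain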
Details: S. cerevisiae rad50 strain growth inhibition; at 50.0 µM; active compounds read high
Outline: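 Inhibition values express reduced yeast growth in compound-treated cultures relative to vehicle-treated controls.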
CCCN(Cc1ccccc1)CC(O)c1ccc(Cl)cc1 (centres undefined) showed a growth inhibition of 0.95%. COC[C@@H](N=Cc1ccc(OC)cc1)C(C)C showed a growth inhibition of -12.2%. Work on Cc1c(C(=O)CC2OC(=O)C(Cl)=C2Cl)c2ccccc2n1C(=O)Nc1ccc(Cl)cc1 (centres undefined) yielded a growth inhibition of 15.8%. CN(C)CCNc1ncnc2nc(-c3ccc4ccccc4c3)[nH]c12 gave a growth inhibition of -11%. Work on CC(C)N(CC(=O)O)CC(=O)O yielded a growth inhibition of -0.95%. Compound C=CCOC(=O)CC has a growth inhibition of 5.95%. For CCC(C)(O)CCC(C)(O)CC (centres undefined), the growth inhibition was 27.6%. For COc1ccc(C(=O)N=Nc2ccccc2)cc1, the growth inhibition was 0.05%. Compound COC(=O)C(C(=O)C(=O)Nc1c(Cl)cc([N+](=O)[O-])cc1Cl)c1nc2cc(C)c(C)cc2[nH]c1=O (centres undefined) has a growth inhibition of 16.6%. For O=C1C(=O)c2ccccc2C(O)=C1CC=C(Cl)Cl, the growth inhibition was -3.9%. For COc1cc(Cl)ccc1C, the growth inhibition was -1.2%. Work on NNC(=O)Nc1ccccc1 yielded a growth inhibition of 3.8%. For N#CC(c1ccccc1)C1CCCCC1 (centres undefined), the growth inhibition was -8.65%. With COc1cccc(C2c3cc4c(cc3OC(C)(OC)C2C)OCO4)c1 (centres undefined) the growth inhibition was 19.8%. Work on CCOC(=O)N(CCCl)C(=O)C(C)C yielded a growth inhibition of -21.6%. ClC(Cl)(Cl)C1CCC2CCCC21 (centres undefined) gave a growth inhibition of 4.15%. Fc1ccc(NC(=S)Nc2ccc(F)cc2)cc1 gave a growth inhibition of -19.4%. Compound O=C1/C(=C/c2ccc3c(c2)OCO3)CC/C1=C\c1ccc2c(c1)OCO2 has a growth inhibition of -10.2%. Work on Cc1ccc(S(=O)(=O)N/N=C(\C(=N/OCc2ccccc2)c2ccccc2)c2ccccc2)cc1 yielded a growth inhibition of 43.4%.

Source: PubChem BioAssay (NCI)
